Measurements from PubChem BioAssay AID504832 (National Center for Advancing Translational Sciences (NCATS), 2011).
Screen size: about 310,000 compounds; about 18,000 (5.8%) were called active. Another 22% or so got no clear call; they are omitted. Calls follow the shape of the dose curve; as a rule, active = well fitted inhibition curve with a large enough effect; inconclusive = small, poorly fitted or top-dose-only effect, or another doubt; inactive = no such curve, though single readings can be large or run the other way. The entries come from a sample that favours actives as a whole. Entries that show only a call come without a potency.

experiment: Primary qHTS for delayed death inhibitors of the malarial parasite plastid, 48 hour incubation; conditions: P. falciparum luciferase growth in erythrocytes; series mostly up to 28.7 µM
Method in brief: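 First compound was added to culture medium, then infected red cells at 0.1% parasitemia and 2% hematocrit (final). After incubation at 37 C under 5% CO2, luciferase detection reagent was dispensed and light output recorded.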
Potency is read from the fitted curve at half-maximal effect.

Row | SMILES | Potency
1 | O=C(NC(Cc1ccccc1)C(=O)O)/C(=C\c1ccccc1)NC(=O)c1ccco1 (configuration not stated) | inactive
2 | CCOCc1nnc(NC(=O)CCS(=O)(=O)Cc2ccccc2)s1 | inactive
3 | NC(=O)Cn1cc(/C=N\NS(=O)(=O)c2ccccc2)c2ccccc21 | inactive
4 | O=C(CCNC(=O)C1CCN(S(=O)(=O)c2ccccc2)CC1)NC1CC1 | inactive
5 | COCCNC(=O)c1ccc2c(c1)ncn2-c1ccc(C)c(Cl)c1 | inactive
6 | CCN(CC)c1ccc2c(Nc3ccccc3)c(C=O)c(=O)oc2c1 | inactive
7 | COc1ccc(Cl)cc1C(=O)NCC#N | inactive
8 | CCCCN(C(=O)c1ccc(S(=O)(=O)N2CCOCC2)cc1)C1CCS(=O)(=O)C1 (configuration not stated) | inactive
9 | O=C(CSc1ccc(-c2ccccn2)nn1)Nc1ccccc1 | inactive
10 | CCn1c(O)c(N=NC(=O)c2cccc(S(=O)(=O)N3CCCCC3)c2)c2ccccc21 | 11.7 µM (active)
11 | O=C(NC(=S)Nc1ccc(Cl)cc1Cl)C1CC1 | inactive
12 | Cc1c(C(=O)N2CCN(c3ccc(F)cc3)CC2)oc2c1C(=O)CCC2 | inactive
13 | Cc1occc1C(=O)NC1CCCN(Cc2ccc(CC(C)C)cc2)C1 (configuration not stated) | inactive
14 | COc1ccc2ccccc2c1/C=N/NC(=O)c1cc(C)[nH]n1 | inactive
15 | COc1ccc(OC)c(NC(=O)c2sc3nc(C)cc(C)c3c2N)c1 | inactive
16 | NS(=O)(=O)c1ccc(CCNc2nc(C(F)(F)F)nc3ccccc23)cc1 | inactive
17 | CSCc1nnc(NC(=O)c2ccc(S(=O)(=O)N3CCCCC3C)cc2)o1 (configuration not stated) | inactive
18 | Cc1ccc(COC(=O)CN2C(=O)NC3(CCCC3)C2=O)cc1 | inactive
19 | O=C(CN1CCN(c2cccc(Cl)c2)CC1)Nc1ccc(S(=O)(=O)N2CCOCC2)cc1 | 10.4 µM (active)
20 | O=C(CSc1nc(Nc2ccccc2)nc(N2CCOCC2)n1)Nc1cc(Cl)ccc1O | 1.17 µM (active)
21 | CC(C)c1ccc(O)c(CN2CCN(c3ccccc3)CC2)c1 | 3.29 µM (active)

Row | SMILES | Potency
22 | Cc1ccc(S(=O)(=O)NCC(=O)N2CCOCCOCCOCCOCC2)cc1 | inactive
23 | Cn1c(=O)[nH]c(=O)c2c1nc(N1CCCCCC1)n2CC(=O)c1ccccc1 | inactive
24 | COc1ccc(-n2ncc3c(SCC(=O)NNC(C)=O)ncnc32)cc1 | inactive
25 | Cc1cc(C)nc(N/N=C/c2c(CO)cnc(C)c2O)n1 | 10.4 µM (active)
26 | CCOc1cc(N2CCOCC2)c(OCC)cc1NC(=O)C1=NN(c2cccc(C)c2)C(=O)CC1 | inactive
27 | C=CCn1c(SCC(=O)NC(=O)Cc2ccccc2)nc2ccccc2c1=O | inactive
28 | COc1ccc(CCC(C)N2CCc3ccccc3C2)cc1 (configuration not stated) | inactive
29 | CC(/C=C/c1ccccc1)=N\NC(=O)C1CC1(C)c1ccccc1 (configuration not stated) | 11.7 µM (active)
30 | COc1ccc(CCNS(=O)(=O)c2cccc([N+](=O)[O-])c2)cc1 | inactive
31 | CCN1CCN(C2CCCCC2NS(=O)(=O)c2ccc(Cl)cc2)CC1 (configuration not stated) | inactive
32 | O=C(NCCCc1ccccc1)C(=O)c1c[nH]c2ccccc12 | inactive
33 | O=C(Nc1nnc(-c2ccc(F)cc2)s1)c1c(F)cccc1Cl | inactive
34 | CC1(C)CC(=O)C=C(c2ccc(Cl)c(C(F)(F)F)c2)C1 | 5.86 µM (active)
35 | O=C1N=C(N2CCc3ccccc3C2)S/C1=C\c1ccc(O)cc1 | 7.38 µM (active)
36 | CN(CC(=O)Nc1ccc(F)c(F)c1F)C(=O)C1CC(=O)N(C2CCCC2)C1 (configuration not stated) | inactive
37 | CC(=O)NCc1ccc(-c2csc(NC(=O)CCCc3nc4ccccc4c(=O)[nH]3)n2)cc1 | 9.28 µM (active)
38 | CC1(C(=O)OCC(=O)Nc2ncc(Cl)cc2Cl)CC1(Cl)Cl (configuration not stated) | inactive
39 | Cc1cc(C)c(S(=O)(=O)c2ccc(F)cc2C)c(=O)[nH]1 | inactive
40 | COc1ccccc1N(C)S(=O)(=O)c1ccc(Cl)c(C(=O)Nc2ccncc2)c1 | 8.28 µM (active)
41 | COc1ccc(CNCCCO)cc1OC | inactive
42 | Cc1cc(C(=O)NC2CCN(Cc3ccccc3)CC2)n[nH]1 | inactive

Row | SMILES | Potency
43 | O=C(N/N=C/c1ccc(OC(=O)c2ccccc2Cl)cc1)c1ccc(O)cc1 | inactive
44 | Nc1ccccc1Sc1ccc(C(F)(F)F)cc1[N+](=O)[O-] | inactive
45 | O=C(Nc1ccccc1)N(Cc1cccnc1)Cc1ccco1 | inactive
46 | Cc1cc(Br)ccc1NC(=O)c1sc2ncn(CC(=O)N3CCN(c4ccccn4)CC3)c(=O)c2c1C | inactive
47 | CN1CN(C)c2ccc([N+](=O)[O-])c3cccc1c23 | inactive
48 | Cc1cc(C)n2nc(C(=O)OC(C)C(=O)c3cc(C)c(C)cc3C)nc2n1 (configuration not stated) | inactive
49 | CC1CCCCN1C(=S)NCc1ccccc1 (configuration not stated) | inactive
50 | Cc1ccc(-c2cc(C(=O)NC3CCN(Cc4ccccc4)CC3)c3ccccc3n2)cc1 | 13.1 µM (active)
51 | CN(C1CCS(=O)(=O)C1)S(=O)(=O)c1ccc2ccccc2c1 (configuration not stated) | inactive
52 | COc1ccc(C(=O)N2CCCC(C(=O)c3ccccc3OC)C2)cc1OC (configuration not stated) | inactive
53 | COc1ccccc1CCCNC(=O)C1CCC(=O)N(CCN2CCOCC2)C1 (configuration not stated) | inactive
54 | COc1cccc(/C=N/Nc2cc(C)nc(-c3ccccc3O)n2)c1O | 3.7 µM (active)
55 | C=CCCC(=O)Nc1nc(C)c(-c2csc(Nc3ccc(Cl)cc3)n2)s1 | 1.47 µM (active)
56 | COc1ccccc1NC(=O)C1=C(C)Nc2nc3ccccc3n2C1c1cccs1 (configuration not stated) | 13.1 µM (active)
57 | CC1CC(C)CN(C(=O)CCNC(=O)Cn2cnc3ccccc3c2=O)C1 (configuration not stated) | inactive
58 | Cc1noc(C)c1CCC(=O)N1CCCC(CO)(Cc2ccccc2)C1 (configuration not stated) | inactive
59 | O=C(c1ccc(Cl)s1)N(Cc1nnc(-c2ccccc2Cl)o1)C1CC1 | inactive
60 | CN(CC(=O)NCc1ccncc1)S(=O)(=O)c1ccc(Br)cc1 | inactive
61 | CCCCCCC(=O)Nc1nc(C)c(-c2csc(Nc3cc(Cl)ccc3OC)n2)s1 | 4.65 µM (active)
62 | Cc1cccc(NC(=O)c2cccc(C(F)(F)F)c2)c1 | inactive
